The values below come from PubChem BioAssay AID720650 (Broad Institute, 2013).

Molecules are shown by their SMILES. A number with no mark means an inactive call. Calls of active or inactive are those of the source. No rule for the calls is given here.

The experiment is described as follows: Biochemical counterscreen for C difficile toxins, absence of UDPG, inhibitor dose response (AID 720650). Conditions: series mostly up to 19.5 µM; activity change, negative = inhibition: at the top concentration.
Regarding `COc1ccc2nccc(/C=C/c3ccnc4ccc(OC)cc34)c2c1`, the “activity change, negative = inhibition” value was -16%.
In the case of `COC(=O)C(Cc1ccccc1)NC(=O)CSc1nc(C)cc(=O)[nH]1` (stereo unspecified), the “activity change, negative = inhibition” value is 0.635%.
The same measure, in the same setting: as for `COc1ccc(C2=NS(=O)(=O)N(C)C(C(=O)NCc3ccc4c(c3)OCO4)=C2)cc1OC`, the figure is -0.875%.
As for `Oc1ccc(CCNc2ncnc3ccc(Cl)cc23)cc1`, the AC50 (in general, the concentration at which the activity in the assay is half-maximal) is 19.5 µM (active).
For `C/C(=N\OCC(=O)Nc1nc2ccccc2s1)c1ccccc1`, the “activity change, negative = inhibition” value was 8.02%.
On the same count and under the same terms, then `COc1cc(/C=N/NC2=NCCCCC2)ccc1O`, with -10.1%; and `COc1ccc(SC[C@H](C)CN2CC[C@H](NC(=O)OCc3ccccc3)CCC2=O)cc1`, with 6.43%.
Turning to `COc1ccccc1-n1c(SCC(=O)O)nc2c(sc(=S)n2-c2ccc(C)c(C)c2)c1=O`, the AC50 is more than 39 µM.
For `NC(=O)Nc1ccc(Nc2ccccc2)cc1`, the AC50 was more than 39 µM.
Consider `C/C(=N\Nc1ccc([N+](=O)[O-])cc1)c1cccc(N)c1`, for which the AC50 is 1.42 µM (active).
With `O=c1c(OC2OC(CO)C(O)C(O)C2O)c(-c2ccc(O)c(O)c2)oc2cc(O)cc(O)c12` (stereo unspecified), the “activity change, negative = inhibition” value is -10.2%.
The same measure, in the same setting: as for `CCOc1ccc2c(C)nc(NC3=NC(C)(C)C=C(C)N3)nc2c1`, the figure is -8.03%.
For `C[C@H](CO)N1C[C@H](C)[C@@H](CN(C)C(=O)Nc2ccc(C(F)(F)F)cc2)Oc2c(cccc2N(C)C)C1=O`, the AC50 is 19 µM (active).
`Oc1ccc(Nc2nc(Cl)nc(NCc3ccco3)n2)cc1`: the “activity change, negative = inhibition” value was -15.3%.
For the molecule `COc1ccc(S(=O)(=O)Nc2ccc3oc(C)c(C(=O)O)c3c2)cc1`, the AC50 is more than 39 µM.
Turning to `O=C1COc2ccc(C(=O)COC(=O)CNS(=O)(=O)c3cccc(F)c3)cc2N1`, the “activity change, negative = inhibition” value is -7.12%.
Same read-out and setting: then `c1ccc(SCc2nc3ccccc3s2)nc1`, with -1.41%.
Consider `COc1ccc(Cl)cc1NC(=S)NC1CCCC1`, for which the “activity change, negative = inhibition” value is -4.37%.
Consider `Cc1cc(C)nc(/N=C(\N)Nc2ccccc2-c2ccccc2)n1`, for which the AC50 is more than 39 µM.
On the same count and under the same terms, then `CN1c2ccc(-c3ccccc3)cc2[C@@H]2[C@@H](CCN2C(=O)CN2CCOCC2)[C@@H]1CO`, with 7.03 µM (active); and `CCCNC(=O)N1CC[C@@H]2[C@@H](CO)N(C)c3ccc(-c4ccccc4)cc3[C@@H]21`, with 3.93 µM (active).
